# Reference: PubChem BioAssay AID652099 (National Center for Advancing Translational Sciences (NCATS), 2013)
# Activity calls are given as the source filed them.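 Rule for the calls: active = Gaucher patient macrophages show a phagocytic index close to or matching that of healthy macrophages; inactive = the rest.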
# Assay: Extended Characterization of Activators of N370S glucocerebrosidase as a Potential Chaperone Treatment of Gaucher Disease: Phagocytosis Index
# Settings: Gaucher iPSC macrophages, phagocytosis of fluorescent E. coli particles
# Source text: Glucocerebrosidase (GCase) catalyzes the hydrolysis of beta-glucocerebroside (GC) to glucose and ceramide in lysosomes. Mutations in the glucocerebrosidase gene result in Gaucher disease, an autosomal recessive lysosomal storage disorder. Many of the mutations encountered in patients with Gaucher disease are missense alterations that may cause misfolding, decreased stability and/or mistrafficking of this lysosomal protein. […] These inhibitors include iminosugar analogs and other inhibitors that were discovered as part of previous work. However, the enhancement of enzyme activity by the chaperone action of an enzyme inhibitor must be balanced against the direct inhibition of the enzyme. […] In this extended characterization of our probe, we have further characterized the activity of probes in relevant models of Gaucher disease. This assay examine phagocytosis in patient-derived macrophages following compound incubation. NIH Chemical Genomics Center [NCGC] NIH Molecular Libraries Probe Production Centers Network [MLPCN] MLPCN Grant: MH086442 Assay Submitter (PI): Ellen Sidransky, NHGRI
# HMacs and iMacs, plated in black 96-well clear bottom plates, were treated, washed and incubated for 2 hrs with 100 µl of fluorescein-labeled E. coli BioParticles (Vybrant Phagocytosis Assay, Invitrogen).
row,SMILES,outcome
1,C#Cc1ccc(NC(=O)c2cnn3c(C)cc(C)nc23)cc1,active; similar to control
